# Test results reported in the supplement of paper PMC6555819.
# Assays:
# Assay in all cases: PBM binding z-score (relative to random genomic background probes); higher = stronger binding; sequences stand for … in GC…GCGATTGACAGCGTAGAATGAAGG
# [1] = system: PPARg:RXRa DBDmut IVT, anti-RXR (DBD mutation: RXRa K156A/R161A, NR concentration 270 nM, RXRa partner concentration 90 nM)
# In short: (§1)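 Binding z-scores were set against random background probes. The data came from custom Agilent 4×180K protein-binding microarrays carrying double-stranded probes with 34-nt variable regions, incubated 1 h with ligand-free nuclear receptor dimers. Partner-specific antibodies detected binding, and scanned fluorescence was regression-normalized.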
# [2] = system: PPARg:RXRa IVT, anti-PPARg (NR concentration 270 nM, RXRa partner concentration 90 nM)
# In short: as §1
# [3] = system: PPARg DBDmut:RXRa IVT, anti-PPARg (DBD mutation: PPARg1 K132A/R137A, NR concentration 270 nM, RXRa partner concentration 90 nM)
# In short: as §1
# [4] = system: PPARg DBDmut IVT, anti-PPARg (DBD mutation: PPARg1 K132A/R137A, NR concentration 270 nM)
# In short: as §1
# [5] = system: PPARg homodimer (NR concentration 180 nM)
# In short: as §1
# [6] = system: PXR:RXRa (NR concentration 270 nM, RXRa partner concentration 90 nM)
# In short: as §1
# [7] = system: PXR homodimer (NR concentration 270 nM)
# In short: as §1
# [8] = system: RARa:RXR (NR concentration 270 nM, RXRa partner concentration 90 nM)
# In short: as §1
# [9] = system: RARa homodimer (NR concentration 270 nM)
# In short: as §1
# [10] = system: RARb:RXRa (NR concentration 270 nM, RXRa partner concentration 90 nM)
# In short: as §1
# [11] = system: RARb homodimer (NR concentration 270 nM)
# In short: as §1
# [12] = system: RARg:RXRa (NR concentration 270 nM, RXRa partner concentration 90 nM)
# In short: as §1
# [13] = system: RARg homodimer (NR concentration 270 nM)
# In short: as §1
# [14] = system: RXRa DBDmut IVT, anti-RXR (DBD mutation: RXRa K156A/R161A, NR concentration 90 nM)
# In short: as §1
# [15] = system: RXRa homodimer (NR concentration 180 nM)
# In short: as §1
# [16] = system: THRa:RXRa (NR concentration 90 nM, RXRa partner concentration 90 nM)
# In short: as §1
# [17] = system: THRa homodimer (NR concentration 90 nM)
# In short: as §1
# [18] = system: VDR:RXRa (NR concentration 270 nM, RXRa partner concentration 90 nM)
# In short: as §1
# [19] = system: VDR homodimer (NR concentration 270 nM)
# In short: as §1
Sequence,PBM binding z-score [1],PBM binding z-score [2],PBM binding z-score [3],PBM binding z-score [4],PBM binding z-score [5],PBM binding z-score [6],PBM binding z-score [7],PBM binding z-score [8],PBM binding z-score [9],PBM binding z-score [10],PBM binding z-score [11],PBM binding z-score [12],PBM binding z-score [13],PBM binding z-score [14],PBM binding z-score [15],PBM binding z-score [16],PBM binding z-score [17],PBM binding z-score [18],PBM binding z-score [19]
TATACAGGGTCAAAGGCCAGAGAACGAATGTCGA,2.4,4.67,1.74,1.99,2.58,4.27,0.698,6.02,1.1,4.27,3.31,5.7,5.34,2.75,7.14,3.4,0.635,4.77,2.34
CCTACTGGGCCACGAATGGTCATTGATTCAGTGA,5.35,5.07,-0.0715,0.085,0.236,-0.684,-0.838,-0.385,-0.616,0.436,0.417,-0.0594,0.262,-0.448,-0.409,-0.231,-0.537,-0.558,-0.38
GTACCAAGGTGAATAGGTCGTTAATGAGTAGGCG,1.75,2.66,0.399,0.346,1.46,0.664,0.393,1.44,0.00305,1.91,1.88,2.4,1.37,-0.112,1.7,1.7,0.636,0.93,0.459
CCTAGTTGGTCAGAAGGTCACACACCGGATATGA,1.63,2.85,1.32,0.414,4.39,3.98,1.29,4.56,3.08,3.85,4.46,4.85,4.38,0.926,4.4,3.12,1.59,3.5,2.21
CGTCTAAGGTCAATGCTAGGTCAGTGAAAGCATT,3.81,4,-0.172,-0.413,4.57,4.95,1.41,6.06,0.698,5.35,5.09,7.91,7.34,3.82,6.12,4.67,4.42,5.23,3.13
ACTATTTGTTGAGACGAGGGCAACCGATAGGTTG,0.443,0.881,1.52,1.09,0.629,0.581,0.979,0.391,0.779,1.07,1.14,0.614,0.897,0.884,0.414,1.21,0.711,0.711,1.3
ATATGTAGGTTAAGGGTTATTCAGGTTGGTTCGC,7.57,7.51,3.47,3.04,2.78,2.84,1.6,2.88,2.39,1.88,1.91,2.11,1.34,0.963,2.75,2.37,1.52,3.27,1.83
ATCTCTAGGTAGAGTTCAGTGAAAGATCGATAGA,0.277,0.789,1.33,0.623,0.95,2.52,2.07,1.22,0.329,1.82,1.89,1.61,1.55,2.18,1.3,0.946,-0.259,2.38,3.41
AGAACGAGGGGAATGAGTTGATAGCACGGGTGGC,1.5,0.636,0.108,0.301,0.561,-0.115,0.264,0.125,0.109,0.142,0.0648,0.0895,0.0667,0.224,0.437,0.0318,-0.151,2.09,0.812
GCTATTAGTTGAAAGGGGAACCGAATGATTCTCG,0.8,0.272,-0.324,-0.088,0.558,-0.107,0.237,0.154,0.912,0.185,-0.167,0.105,0.00369,0.78,0.144,0.00231,-0.215,-0.142,-0.125
ATCTCTAGGTCACAAGTTCAGTGAAAGAGAGGAC,6.82,6.99,2.94,2.5,2.82,3.7,2.65,3.86,1.69,4.5,4.24,5.58,6.02,2.17,4.04,3.4,2.36,4.26,3.53
TCTTGTAGATCAACAGAGGTTAAGAAAGTGCGCT,1.7,0.862,0.181,0.408,0.896,3.06,0.45,1.95,0.0806,1.18,1.45,0.848,0.565,0.665,1.68,2.55,-0.186,2.03,0.274
TCATATAGGTAATACAGGTGAAAGCCGGCATCTA,3.7,3.6,1.75,1.32,1.14,0.985,0.433,1.36,0.756,0.757,0.482,0.795,0.815,1.69,1.55,1.14,0.273,1.2,0.67
CCTACTGGGCCATCAGGCCATTGATATCAACGTT,3.85,3.8,-0.657,-0.731,0.142,-0.281,-0.336,-0.428,-0.00311,0.28,0.414,-0.00329,0.297,-0.604,-0.42,0.561,0.656,-0.292,-0.112
TGAATGAGGTTATATGATCAGGGAACGTTGCAAA,1.01,1.63,0.22,0.825,0.489,1.04,0.00293,1.77,0.606,1.26,0.492,1.64,0.971,1.26,2.06,1.98,0.364,1.33,0.855
